A selection: hits, their analogues and other compounds. The true share with any hit is near 3.5%.
BoNT-F LC inh: blocks Botulinum neurotoxin F light chain protease | Multiplex microsphere protease cleavage assay, flow cytometry | inhibition, % at 10 µM | 360,000 compounds, 0.22% hits | AID 588497; in the data active = inhibition above about 35%, passing the limit was not always enough; inconclusive = no clear call, values can overlap the other calls; note: plate controls were buffer without enzyme for full effect and enzyme alone for no effect
BoNT-A LC inh2: blocks Botulinum neurotoxin A light chain protease | multiplex microsphere protease substrate cleavage, flow cytometry | inhibition, % at 10 µM | 360,000 compounds, 0.17% hits; note: plate controls were buffer without enzyme for full effect and enzyme alone for no effect
Autofluor counter: compound fluorescence in toxin protease inhibitor counterscreen; fluorescence intensity (test concentration not listed); 360,000 compounds, 3.1% hits; compound autofluorescence counterscreen, microsphere flow cytometry; stronger effect = higher value; in the data active = fluorescence intensity above about 16000; inconclusive = no clear call, values can overlap the other calls
Anthrax LF inh2: anthrax lethal factor protease inhibition; P15917; multiplex microsphere protease cleavage assay, LF; inhibition, % at 10 µM; 360,000 compounds, 0.12% hits; AID 588501; note: plate controls were buffer without enzyme for full effect and enzyme alone for no effect
* marks the source's active call; other numbers are inactive results; u = inconclusive; ! = not active in a repeat. Cut-off read from the data, not from the text of the source, unless noted: active = inhibition above about 30%; inconclusive = no clear call, values can overlap the other calls; inactive = below that.

SMILES	BoNT-F LC inh	BoNT-A LC inh2	Autofluor counter	Anthrax LF inh2
CNc1nc(SCc2ccccc2)nc(N2CCOCC2)n1	-9	-1	11491	-3
CCCCn1c(N)c(N(CCOC)C(=O)c2oc3ccc(OCC)cc3c2C)c(=O)[nH]c1=O	-8	-5	7394	6
Nc1c(C(=O)O)nnn1Cc1ccccc1	2	1	9524	0
CCOC(=O)C(NC(=O)NCc1ccc(OC)cc1)(OCC)C(F)(F)F (stereo not drawn)	1	0	2499	0
COc1ccc(NC(=S)NCc2cccs2)cc1	0	1	4058	-6
COc1ccc(CNc2cc(C)nc3ncnn23)c(OC)c1	-2	-2	22962*	-2
COCCNc1nc(C(C)(C)C)nc2c1nnn2Cc1ccccc1Cl	-12	-2	12170	-1
O=C(Nc1ccc(F)cc1)c1ccc(-n2ccnc2)nc1	0	1	22409*	-4
O=[N+]([O-])c1ccccc1/C=C/CN1CCSCC1	u	3	3131	10
CC1CCN(C(=O)CSc2nnc(CN3CCOCC3)n2-c2ccccc2)CC1	-4	-3	21833*	0
CC(C)NS(=O)(=O)c1ccc(CCC(=O)N2CCCCC2)cc1	2	-2	3414	-6
CCOc1ccc(NC(=O)NCCN2C(C)CCCC2C)cc1 (stereo not drawn)	-1	-1	17584*	0
CCC(=NCc1ccc2c(c1)OCO2)c1c(O)n(C)c(=O)n(C)c1=O	3	2	3898	0
CC1CCN(C(=O)CSc2nc3ccccc3s2)CC1	0	1	23396*	1
COc1ccc(NC(=O)c2ccc(-n3cccn3)nc2)cc1	6	2	22260*	-2
Cn1nc(C(F)(F)F)c(/C=N/OC(=O)c2ccccc2Cl)c1SCc1ccccc1Cl	1	2	22148*	0
Cc1ccc(C(=O)Oc2coc(CSc3nnc(NC(=O)C4CC4)s3)cc2=O)cc1C	-7	34*	1984	0
CCCc1cc(=O)[nH]c(SCC(=O)c2cc(C)n(-c3c(C)n(C)n(-c4ccccc4)c3=O)c2C)n1	0	-1	3340	-5
COc1ccc(C(=O)Nc2cc(C(C)=O)c(/C=C/N(C)C)oc2=O)cc1	0	1	16251*	1
Cc1cc(C(=O)Nc2ccc(S(=O)(=O)Nc3nccs3)cc2)c(C)o1	-3	-2	24552*	-2
Cc1ccc(-c2cnc(C(O)c3cc(F)cc(Cl)c3)[nH]2)cc1 (stereo not drawn)	-1	0	4005	-4
O=C(c1cccc(Cl)c1)N1CCC(=O)N(C(CO)Cc2ccccc2)CC1 (stereo not drawn)	-4	0	4186	4
CCOC(=O)/C(=N\Nc1cccc(C(F)(F)F)c1)N(CCOC)CCOC	-8	u	22213*	0
COC(=O)CCSCC(=O)N1N=C(c2ccc(OC)cc2)CC1c1cccc(OC)c1OC (stereo not drawn)	0	1	4181	-3
NC(=O)c1cccn1Cc1ccccc1Cl	2	0	22851*	3
SMILES	BoNT-F LC inh	BoNT-A LC inh2	Autofluor counter	Anthrax LF inh2
C=CCNC(=O)c1ccc(C(=O)c2ccccc2)cc1	2	0	23162*	0
O=C(O)C1C2C=CC(C2)C1C(=O)Nc1cccc(F)c1 (stereo not drawn)	-4	-1	22384*	-1
c1ccc(Cn2nnc3c(N4CCN(Cc5ccc6c(c5)OCO6)CC4)ncnc32)cc1	-4	-1	24167*	-1
CCOC(=O)/C(C#N)=C1\Nc2ccccc2N=C1N(CC(C)C)CC(C)C	30	38*	9201	27
Cc1ccc(C(=O)COC(=O)c2cn(-c3ccccc3)nc2-c2ccccc2)cc1[N+](=O)[O-]	-4	1	2060	-1
O=C(Nc1ccc(F)cc1F)c1ccc(-n2cncn2)nc1	0	u	21818*	-4
Cc1cc(Cl)c(S(=O)(=O)Nc2ccc3c(c2)OCCO3)cc1OCC(=O)NC1CCCCC1	1	u	19863*	-3
O=S(=O)(c1ccc(F)cc1)N1CCN(c2ncccn2)CC1	2	-1	4419	-2
Cc1cc(C)n2nc(S(=O)(=O)N(CC(C)C)CC(C)C)nc2n1	-9	-2	5107	-1
O=C(NC1=NCCS1)c1ccc(F)c(S(=O)(=O)N2CCOCC2)c1	-3	0	3074	3
COc1ccc(OC)c(NC(=O)C2CCN(c3ncccn3)CC2)c1	-1	1	19922*	-4
O=C(Nc1nnc(-c2ccccc2)s1)c1cc(S(=O)(=O)N2CCOCC2)c(Cl)cc1Cl	1	u	23535*	-2
O=C(N[C@H]1C/C=C\C[C@H](CC(=O)N(CCO)Cc2ccccc2)C(=O)NC[C@H](c2ccccc2)OC1=O)OCC1c2ccccc2-c2ccccc21	-8	0	3766	-8
COc1ccc(C(O)c2ncc(-c3cccc(OCc4ccccc4)c3)[nH]2)cc1F (stereo not drawn)	-3	0	3710	5
Cc1cc2n(n1)C(c1ccccc1)Nc1ccccc1-2 (stereo not drawn)	-3	-2	16831*	-1
COc1ccc([C@H]2CC(=O)C=C(c3ccc(Cl)c(C(F)(F)F)c3)C2)cc1OC	-8	0	2897	4
O=C(CCC(=O)c1cccs1)NCc1ccc(Cl)cc1	-1	0	2655	0
COc1ccc(S(=O)(=O)N2CCCCC2)cc1NC(=O)CCNC(=O)c1ccc(Cl)cc1	-6	0	2988	8
CCN(CC)S(=O)(=O)c1cccc(NC(=O)Nc2cccc(C(F)(F)F)c2)c1	-11	-6	21515*	-4
COc1ccc(-n2cc(C(=O)O)c3ccccc3c2=O)cc1	-3	-1	16517*	-1
CCOC(=O)C1=C(CNCc2ccc(C)cc2)NC(=O)NC1c1cc(C)ccc1C (stereo not drawn)	9	17	17821*	-18
CCOc1ccc(S(=O)(=O)N=C(c2ccccc2)N2CCOCC2)cc1	-4	0	2857	-8
O=c1c2ccccc2nc(N2CCCC2)n1-c1ccc(Cl)cc1	-1	1	22940*	2
COc1ccc(-c2cc(-c3cc(F)ccc3O)[nH]n2)cc1OC	-1	u	22604*	-2
CCOc1ccc(C2=Nn3c(nnc3-c3ccccc3OC)SC2)cc1	1	1	22729*	0
SMILES	BoNT-F LC inh	BoNT-A LC inh2	Autofluor counter	Anthrax LF inh2
CCCS(=O)(=O)NC(=O)C1(C)CCCN(C(=O)c2cc(C)nn2C(C)(C)C)C1 (stereo not drawn)	3	0	2800	-8
CCCNC(=O)Cn1cnc2sc(C(=O)N3CCCC(C(=O)OCC)C3)c(C)c2c1=O (stereo not drawn)	8	0	4611	4
CC(C)(C)SCCNS(=O)(=O)c1ccccc1	2	0	7227	4
COc1ccc(C2(CNC(=O)c3ccc(OC)c([N+](=O)[O-])c3)CCOCC2)cc1OC	4	u	21598*	0
CCOc1ccccc1N1C(=O)CC(Sc2n[nH]c(-c3ccccc3)n2)C1=O (stereo not drawn)	-2	2	2184	1
CCn1c(SCC(=O)NCc2ccccc2)nnc1-c1c[nH]c2ccccc12	-2	1	22868*	-7
CCc1sc(C(=O)NCc2cc(C)n(C)n2)cc1Br	-3	0	8516	-4
CC(=O)Nc1ccc(C(=O)N(C)c2ccccc2)cc1	-2	0	3199	-1
